In the supplement of paper PMC11732987, “Enantioselective OTUD7B fragment discovery through chemoproteomics screening and high-throughput optimisation” (Communications Chemistry, 2025):

Experiments:
Assay in all cases: log2 ratio of Biotin-Ahx-Ub-VS probe labelling (fragment/DMSO); higher = less target engagement (more negative = stronger competition), active = hit call of the paper (q ≤ 0.05, log2 ratio ≤ -1)
Conditions in all cases: compound concentration: 200 uM; treatment time: 3 h
[1] = target: T1, USP42 (UniProt Q9H9J4)
T1 sequence (whole entry): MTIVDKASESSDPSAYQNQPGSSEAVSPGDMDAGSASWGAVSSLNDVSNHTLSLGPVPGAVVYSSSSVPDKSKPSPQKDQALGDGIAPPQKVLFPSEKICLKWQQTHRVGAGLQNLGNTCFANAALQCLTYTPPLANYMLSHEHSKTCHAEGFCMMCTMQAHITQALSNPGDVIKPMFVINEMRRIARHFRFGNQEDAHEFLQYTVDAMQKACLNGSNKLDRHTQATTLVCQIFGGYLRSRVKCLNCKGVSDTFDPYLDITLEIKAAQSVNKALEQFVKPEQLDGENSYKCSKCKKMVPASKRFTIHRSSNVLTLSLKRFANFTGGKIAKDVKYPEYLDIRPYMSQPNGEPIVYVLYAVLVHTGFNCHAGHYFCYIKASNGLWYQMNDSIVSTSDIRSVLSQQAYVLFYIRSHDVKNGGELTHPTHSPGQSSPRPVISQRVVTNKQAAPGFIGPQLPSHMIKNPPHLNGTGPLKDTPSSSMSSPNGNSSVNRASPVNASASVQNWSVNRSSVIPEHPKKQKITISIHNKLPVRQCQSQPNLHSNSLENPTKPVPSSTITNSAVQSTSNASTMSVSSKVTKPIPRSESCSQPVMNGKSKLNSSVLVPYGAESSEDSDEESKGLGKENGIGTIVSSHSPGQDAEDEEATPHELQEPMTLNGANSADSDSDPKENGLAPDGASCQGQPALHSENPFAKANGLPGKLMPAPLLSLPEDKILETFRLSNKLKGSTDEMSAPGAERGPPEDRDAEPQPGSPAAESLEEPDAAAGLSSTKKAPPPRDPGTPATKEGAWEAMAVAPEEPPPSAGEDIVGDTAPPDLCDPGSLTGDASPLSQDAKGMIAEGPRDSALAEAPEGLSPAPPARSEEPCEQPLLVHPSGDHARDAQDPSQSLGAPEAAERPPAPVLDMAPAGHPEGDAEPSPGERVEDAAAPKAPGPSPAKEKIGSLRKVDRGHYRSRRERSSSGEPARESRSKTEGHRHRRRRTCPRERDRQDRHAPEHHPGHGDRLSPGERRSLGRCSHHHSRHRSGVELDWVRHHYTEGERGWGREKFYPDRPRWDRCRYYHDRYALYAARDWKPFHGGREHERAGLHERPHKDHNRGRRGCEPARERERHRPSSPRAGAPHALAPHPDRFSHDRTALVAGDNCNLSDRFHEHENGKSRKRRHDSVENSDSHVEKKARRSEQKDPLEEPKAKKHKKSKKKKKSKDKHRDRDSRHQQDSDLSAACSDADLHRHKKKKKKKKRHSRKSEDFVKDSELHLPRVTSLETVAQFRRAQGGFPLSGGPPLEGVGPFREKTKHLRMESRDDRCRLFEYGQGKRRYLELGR
Summary of the method: (§1)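 HEK293T lysate (495 µg per sample, in Tris/CHAPS/IGEPAL buffer with protease inhibitors) was treated in triplicate with fragment at 200 µM or with DMSO for 3 h. It was then treated with Biotin-Ahx-Ub-VS (0.5 µM final) for 1 h. Labelled DUBs were NeutrAvidin-enriched, digested with LysC and trypsin, and run by diaPASEF LC-MS/MS. Spectronaut label-free quantities were global-median-normalised. Values are average log2 ratios fragment/DMSO by unpaired t-test, using proteins with ≥2 unique peptides.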

[2] = target: USP46 (UniProt P62068)
Chain of USP46 (P62068 whole entry): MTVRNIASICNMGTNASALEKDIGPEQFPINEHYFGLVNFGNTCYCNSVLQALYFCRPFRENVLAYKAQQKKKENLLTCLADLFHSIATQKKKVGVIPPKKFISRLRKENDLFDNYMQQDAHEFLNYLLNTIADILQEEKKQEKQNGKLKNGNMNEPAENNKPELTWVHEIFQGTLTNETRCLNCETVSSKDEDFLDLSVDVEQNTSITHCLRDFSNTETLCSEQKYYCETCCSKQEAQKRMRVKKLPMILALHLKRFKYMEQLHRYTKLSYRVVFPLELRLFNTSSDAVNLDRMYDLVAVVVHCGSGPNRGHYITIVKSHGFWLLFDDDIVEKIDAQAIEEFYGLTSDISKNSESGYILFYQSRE
Summary of the method: as §1

[3] = target: T2, USP47 (UniProt Q96K76)
T2 sequence (whole entry): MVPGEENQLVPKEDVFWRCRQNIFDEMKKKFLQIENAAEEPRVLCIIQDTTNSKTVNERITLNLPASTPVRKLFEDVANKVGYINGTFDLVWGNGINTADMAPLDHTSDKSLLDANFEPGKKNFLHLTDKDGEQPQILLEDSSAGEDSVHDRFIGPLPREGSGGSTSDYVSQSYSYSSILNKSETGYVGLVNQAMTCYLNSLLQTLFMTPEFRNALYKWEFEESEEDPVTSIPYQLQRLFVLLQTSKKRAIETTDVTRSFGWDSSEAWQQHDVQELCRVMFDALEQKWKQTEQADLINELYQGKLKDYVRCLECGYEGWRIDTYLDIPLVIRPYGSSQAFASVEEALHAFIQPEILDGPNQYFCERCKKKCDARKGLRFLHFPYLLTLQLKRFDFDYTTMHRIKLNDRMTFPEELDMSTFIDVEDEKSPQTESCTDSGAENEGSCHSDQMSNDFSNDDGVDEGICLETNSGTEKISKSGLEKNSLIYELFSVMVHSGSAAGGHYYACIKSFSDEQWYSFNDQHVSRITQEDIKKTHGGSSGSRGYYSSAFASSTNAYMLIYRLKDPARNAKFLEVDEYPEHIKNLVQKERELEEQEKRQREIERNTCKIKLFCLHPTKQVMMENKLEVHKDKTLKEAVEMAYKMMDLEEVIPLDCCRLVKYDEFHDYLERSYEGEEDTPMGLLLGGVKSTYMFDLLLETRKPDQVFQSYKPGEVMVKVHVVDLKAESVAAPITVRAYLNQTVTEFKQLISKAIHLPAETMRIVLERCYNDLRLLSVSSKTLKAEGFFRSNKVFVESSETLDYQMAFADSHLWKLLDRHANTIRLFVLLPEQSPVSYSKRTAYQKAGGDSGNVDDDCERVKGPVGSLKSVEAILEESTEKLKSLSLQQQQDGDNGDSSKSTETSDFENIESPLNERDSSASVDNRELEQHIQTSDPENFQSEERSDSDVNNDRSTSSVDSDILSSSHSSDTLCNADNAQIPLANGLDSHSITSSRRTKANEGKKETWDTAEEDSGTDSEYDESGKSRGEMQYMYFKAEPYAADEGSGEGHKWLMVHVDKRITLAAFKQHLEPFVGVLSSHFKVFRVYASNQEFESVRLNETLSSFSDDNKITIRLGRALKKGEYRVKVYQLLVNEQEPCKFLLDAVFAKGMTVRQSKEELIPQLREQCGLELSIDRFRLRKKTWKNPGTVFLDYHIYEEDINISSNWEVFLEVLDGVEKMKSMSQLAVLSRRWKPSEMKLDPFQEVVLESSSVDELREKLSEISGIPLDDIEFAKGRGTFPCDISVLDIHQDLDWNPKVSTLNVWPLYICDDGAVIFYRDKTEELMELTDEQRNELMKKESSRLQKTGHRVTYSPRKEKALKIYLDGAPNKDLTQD
Summary of the method: as §1

[4] = target: T3, USP48 (UniProt Q86UV5)
T3 sequence (whole entry): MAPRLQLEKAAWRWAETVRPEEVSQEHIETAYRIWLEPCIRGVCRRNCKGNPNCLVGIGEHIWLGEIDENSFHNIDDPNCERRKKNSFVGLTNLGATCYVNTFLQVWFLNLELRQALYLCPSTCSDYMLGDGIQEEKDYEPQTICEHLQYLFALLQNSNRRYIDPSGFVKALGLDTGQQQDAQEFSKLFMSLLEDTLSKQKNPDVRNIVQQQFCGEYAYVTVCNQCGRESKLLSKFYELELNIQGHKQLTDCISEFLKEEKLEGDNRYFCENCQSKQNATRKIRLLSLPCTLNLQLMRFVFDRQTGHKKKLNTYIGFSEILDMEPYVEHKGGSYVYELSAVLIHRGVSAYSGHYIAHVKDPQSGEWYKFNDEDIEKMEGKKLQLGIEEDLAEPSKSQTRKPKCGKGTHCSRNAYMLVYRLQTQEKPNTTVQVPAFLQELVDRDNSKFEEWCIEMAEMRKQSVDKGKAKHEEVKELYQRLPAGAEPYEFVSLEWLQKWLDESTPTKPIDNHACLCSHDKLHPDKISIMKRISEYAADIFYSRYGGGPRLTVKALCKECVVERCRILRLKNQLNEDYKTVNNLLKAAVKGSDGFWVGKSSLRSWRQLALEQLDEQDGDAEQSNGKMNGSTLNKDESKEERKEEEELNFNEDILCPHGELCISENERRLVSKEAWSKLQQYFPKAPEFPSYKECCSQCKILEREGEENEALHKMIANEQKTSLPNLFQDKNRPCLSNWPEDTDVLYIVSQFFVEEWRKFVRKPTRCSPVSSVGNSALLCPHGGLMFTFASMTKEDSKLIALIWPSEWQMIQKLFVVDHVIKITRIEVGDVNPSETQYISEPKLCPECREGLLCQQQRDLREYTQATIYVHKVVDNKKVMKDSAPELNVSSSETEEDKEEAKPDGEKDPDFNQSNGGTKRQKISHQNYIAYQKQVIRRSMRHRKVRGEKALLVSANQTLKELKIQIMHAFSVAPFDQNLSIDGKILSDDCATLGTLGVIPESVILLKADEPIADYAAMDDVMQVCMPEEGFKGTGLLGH
Summary of the method: as §1

[5] = target: T4, USP5 (UniProt P45974)
T4 sequence (whole entry): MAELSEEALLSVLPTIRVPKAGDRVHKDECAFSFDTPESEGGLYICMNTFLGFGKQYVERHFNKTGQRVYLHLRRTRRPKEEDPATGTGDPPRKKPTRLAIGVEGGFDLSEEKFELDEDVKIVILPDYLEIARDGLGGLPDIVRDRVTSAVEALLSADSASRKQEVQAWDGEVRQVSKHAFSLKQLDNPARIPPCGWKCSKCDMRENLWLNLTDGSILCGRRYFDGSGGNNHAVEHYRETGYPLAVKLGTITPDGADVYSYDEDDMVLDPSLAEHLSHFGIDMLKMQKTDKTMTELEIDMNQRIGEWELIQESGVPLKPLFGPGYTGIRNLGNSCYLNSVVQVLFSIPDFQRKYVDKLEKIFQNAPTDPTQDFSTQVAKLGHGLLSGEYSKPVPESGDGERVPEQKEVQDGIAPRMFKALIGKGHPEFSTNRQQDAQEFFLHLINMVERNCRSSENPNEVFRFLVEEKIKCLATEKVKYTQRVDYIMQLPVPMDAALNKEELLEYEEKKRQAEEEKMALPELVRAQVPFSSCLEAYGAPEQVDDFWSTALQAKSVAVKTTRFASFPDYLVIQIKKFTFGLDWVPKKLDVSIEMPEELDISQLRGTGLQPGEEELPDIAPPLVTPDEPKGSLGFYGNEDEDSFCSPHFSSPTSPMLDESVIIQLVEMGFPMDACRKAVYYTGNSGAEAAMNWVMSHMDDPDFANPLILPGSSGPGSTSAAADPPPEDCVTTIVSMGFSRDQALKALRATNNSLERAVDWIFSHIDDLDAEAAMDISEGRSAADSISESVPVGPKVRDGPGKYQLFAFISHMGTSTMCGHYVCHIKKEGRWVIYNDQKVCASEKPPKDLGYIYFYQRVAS
Summary of the method: as §1

[6] = target: USP54 (UniProt Q70EL1)
Summary of the method: as §1

[7] = target: USP7 (UniProt Q93009)
Chain of USP7 (Q93009 whole entry, looked up): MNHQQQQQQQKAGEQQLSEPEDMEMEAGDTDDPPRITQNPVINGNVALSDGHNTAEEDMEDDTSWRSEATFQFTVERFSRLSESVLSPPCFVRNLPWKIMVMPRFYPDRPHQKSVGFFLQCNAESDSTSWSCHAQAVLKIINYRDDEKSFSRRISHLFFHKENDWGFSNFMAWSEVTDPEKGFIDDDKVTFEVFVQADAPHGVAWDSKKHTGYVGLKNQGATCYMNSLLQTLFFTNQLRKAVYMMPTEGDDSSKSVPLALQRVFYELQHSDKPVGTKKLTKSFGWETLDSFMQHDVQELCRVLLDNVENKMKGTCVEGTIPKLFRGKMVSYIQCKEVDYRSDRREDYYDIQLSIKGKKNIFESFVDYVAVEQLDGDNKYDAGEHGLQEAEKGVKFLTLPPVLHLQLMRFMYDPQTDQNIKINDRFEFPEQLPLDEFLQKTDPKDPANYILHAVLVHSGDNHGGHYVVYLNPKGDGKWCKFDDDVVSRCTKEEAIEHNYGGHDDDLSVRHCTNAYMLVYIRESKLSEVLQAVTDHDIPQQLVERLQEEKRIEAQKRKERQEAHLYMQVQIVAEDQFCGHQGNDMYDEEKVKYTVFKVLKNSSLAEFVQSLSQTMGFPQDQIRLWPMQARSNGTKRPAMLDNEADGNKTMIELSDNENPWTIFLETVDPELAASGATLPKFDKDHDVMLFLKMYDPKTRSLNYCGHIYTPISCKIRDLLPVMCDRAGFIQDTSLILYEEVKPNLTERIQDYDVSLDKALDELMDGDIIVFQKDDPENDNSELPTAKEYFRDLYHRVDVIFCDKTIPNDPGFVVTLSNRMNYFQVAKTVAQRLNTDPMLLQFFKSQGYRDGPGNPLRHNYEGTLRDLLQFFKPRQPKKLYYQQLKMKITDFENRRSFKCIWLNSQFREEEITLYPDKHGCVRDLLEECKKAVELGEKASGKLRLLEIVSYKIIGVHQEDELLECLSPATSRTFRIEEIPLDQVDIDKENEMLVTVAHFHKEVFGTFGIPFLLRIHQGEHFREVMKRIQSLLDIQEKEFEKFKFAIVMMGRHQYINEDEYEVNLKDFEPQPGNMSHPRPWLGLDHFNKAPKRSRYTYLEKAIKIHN
Summary of the method: as §1

[8] = target: T5, USP8 (UniProt P40818)
T5 sequence (whole entry): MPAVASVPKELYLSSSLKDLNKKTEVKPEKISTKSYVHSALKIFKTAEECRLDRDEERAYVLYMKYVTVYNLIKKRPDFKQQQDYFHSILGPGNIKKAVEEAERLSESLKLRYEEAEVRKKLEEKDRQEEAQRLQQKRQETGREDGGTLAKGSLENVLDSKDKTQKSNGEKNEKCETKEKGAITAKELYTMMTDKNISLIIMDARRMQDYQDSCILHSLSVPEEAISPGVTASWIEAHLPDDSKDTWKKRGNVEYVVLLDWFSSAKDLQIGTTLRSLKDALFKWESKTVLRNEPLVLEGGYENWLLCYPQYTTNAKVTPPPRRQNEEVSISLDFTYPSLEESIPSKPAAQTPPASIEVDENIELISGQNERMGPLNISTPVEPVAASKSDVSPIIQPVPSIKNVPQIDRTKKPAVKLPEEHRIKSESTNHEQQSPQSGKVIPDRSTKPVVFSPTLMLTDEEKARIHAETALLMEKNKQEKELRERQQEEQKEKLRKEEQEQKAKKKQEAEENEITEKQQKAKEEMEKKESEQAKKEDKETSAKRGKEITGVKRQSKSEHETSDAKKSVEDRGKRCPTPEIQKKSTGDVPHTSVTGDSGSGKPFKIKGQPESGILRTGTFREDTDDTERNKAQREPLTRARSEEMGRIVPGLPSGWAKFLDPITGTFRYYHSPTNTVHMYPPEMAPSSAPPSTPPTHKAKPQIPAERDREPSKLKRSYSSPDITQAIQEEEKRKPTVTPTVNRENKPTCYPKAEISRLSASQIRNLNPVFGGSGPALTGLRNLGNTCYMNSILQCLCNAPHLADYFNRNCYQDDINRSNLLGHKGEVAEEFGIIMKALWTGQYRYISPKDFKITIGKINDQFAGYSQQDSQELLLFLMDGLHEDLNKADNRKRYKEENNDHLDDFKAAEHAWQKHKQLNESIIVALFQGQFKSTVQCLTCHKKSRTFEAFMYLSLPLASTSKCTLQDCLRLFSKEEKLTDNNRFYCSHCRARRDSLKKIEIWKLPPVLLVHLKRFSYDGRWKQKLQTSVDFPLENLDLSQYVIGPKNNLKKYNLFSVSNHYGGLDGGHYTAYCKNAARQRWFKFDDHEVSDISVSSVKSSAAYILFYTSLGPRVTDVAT
Summary of the method: as §1

[9] = target: USP9X (UniProt Q93008)
Chain of USP9X (Q93008 whole entry): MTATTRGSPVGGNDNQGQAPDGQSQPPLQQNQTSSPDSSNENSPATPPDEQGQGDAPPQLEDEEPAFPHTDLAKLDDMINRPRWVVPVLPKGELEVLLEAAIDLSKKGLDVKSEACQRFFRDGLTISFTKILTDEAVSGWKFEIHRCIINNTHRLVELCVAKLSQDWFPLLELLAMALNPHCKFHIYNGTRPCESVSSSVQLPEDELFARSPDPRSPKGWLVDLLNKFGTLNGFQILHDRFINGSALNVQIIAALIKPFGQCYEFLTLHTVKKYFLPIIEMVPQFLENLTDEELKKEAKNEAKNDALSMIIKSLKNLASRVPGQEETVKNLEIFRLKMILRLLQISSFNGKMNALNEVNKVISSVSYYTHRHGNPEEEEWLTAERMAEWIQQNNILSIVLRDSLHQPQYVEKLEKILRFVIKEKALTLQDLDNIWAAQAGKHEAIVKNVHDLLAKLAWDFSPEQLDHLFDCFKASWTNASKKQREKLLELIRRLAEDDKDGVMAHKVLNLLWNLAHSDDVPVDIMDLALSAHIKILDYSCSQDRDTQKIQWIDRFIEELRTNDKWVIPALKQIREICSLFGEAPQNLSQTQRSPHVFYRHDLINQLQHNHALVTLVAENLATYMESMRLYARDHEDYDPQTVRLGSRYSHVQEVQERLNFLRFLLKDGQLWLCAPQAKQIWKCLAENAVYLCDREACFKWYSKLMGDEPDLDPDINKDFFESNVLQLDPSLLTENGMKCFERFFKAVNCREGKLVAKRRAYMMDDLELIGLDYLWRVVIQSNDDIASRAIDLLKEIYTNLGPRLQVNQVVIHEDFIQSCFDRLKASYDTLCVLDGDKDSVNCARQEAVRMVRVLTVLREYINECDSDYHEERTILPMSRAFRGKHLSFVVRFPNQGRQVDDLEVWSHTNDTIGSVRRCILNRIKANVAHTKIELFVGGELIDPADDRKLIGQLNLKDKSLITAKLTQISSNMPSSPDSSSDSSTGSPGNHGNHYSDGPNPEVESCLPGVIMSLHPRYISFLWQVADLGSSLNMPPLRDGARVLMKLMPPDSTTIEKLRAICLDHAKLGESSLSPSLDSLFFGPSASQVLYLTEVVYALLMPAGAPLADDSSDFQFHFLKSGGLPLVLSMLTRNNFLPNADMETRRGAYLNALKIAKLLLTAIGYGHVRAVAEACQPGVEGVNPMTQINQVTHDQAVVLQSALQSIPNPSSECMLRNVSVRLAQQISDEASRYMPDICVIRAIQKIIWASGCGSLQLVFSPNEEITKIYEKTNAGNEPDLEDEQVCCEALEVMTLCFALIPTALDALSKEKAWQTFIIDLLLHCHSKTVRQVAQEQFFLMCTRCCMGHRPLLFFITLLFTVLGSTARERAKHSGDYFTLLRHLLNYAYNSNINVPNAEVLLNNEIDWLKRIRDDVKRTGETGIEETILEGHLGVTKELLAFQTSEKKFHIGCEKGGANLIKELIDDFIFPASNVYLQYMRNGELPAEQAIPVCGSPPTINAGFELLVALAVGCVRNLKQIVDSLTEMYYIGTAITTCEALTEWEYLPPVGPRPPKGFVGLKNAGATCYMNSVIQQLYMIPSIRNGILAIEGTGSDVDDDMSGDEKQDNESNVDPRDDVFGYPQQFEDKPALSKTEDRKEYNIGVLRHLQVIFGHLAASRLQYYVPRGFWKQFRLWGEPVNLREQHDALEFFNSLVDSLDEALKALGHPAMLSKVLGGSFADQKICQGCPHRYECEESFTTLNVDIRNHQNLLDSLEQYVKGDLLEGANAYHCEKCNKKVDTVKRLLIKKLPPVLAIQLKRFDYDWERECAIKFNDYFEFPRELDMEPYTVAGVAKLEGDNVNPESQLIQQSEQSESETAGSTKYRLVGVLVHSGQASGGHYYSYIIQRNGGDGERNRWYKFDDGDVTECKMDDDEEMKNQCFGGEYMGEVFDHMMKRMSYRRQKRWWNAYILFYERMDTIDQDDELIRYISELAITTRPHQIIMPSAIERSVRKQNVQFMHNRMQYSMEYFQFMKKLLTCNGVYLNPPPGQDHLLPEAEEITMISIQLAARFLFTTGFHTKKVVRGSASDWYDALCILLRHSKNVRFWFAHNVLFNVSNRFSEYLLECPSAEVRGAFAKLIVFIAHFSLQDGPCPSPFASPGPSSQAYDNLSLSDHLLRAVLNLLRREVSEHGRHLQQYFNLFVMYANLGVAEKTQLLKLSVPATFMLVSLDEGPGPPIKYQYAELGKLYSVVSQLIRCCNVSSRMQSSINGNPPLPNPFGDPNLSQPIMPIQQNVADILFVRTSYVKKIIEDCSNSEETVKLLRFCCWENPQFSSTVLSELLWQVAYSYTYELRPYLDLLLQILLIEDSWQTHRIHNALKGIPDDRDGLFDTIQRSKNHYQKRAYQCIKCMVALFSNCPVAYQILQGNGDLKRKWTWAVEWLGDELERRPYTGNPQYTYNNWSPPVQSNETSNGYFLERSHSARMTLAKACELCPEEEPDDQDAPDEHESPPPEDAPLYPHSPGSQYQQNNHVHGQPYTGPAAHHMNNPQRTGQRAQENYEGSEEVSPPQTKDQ
Summary of the method: as §1

[10] = target: UniProt O00487
Chain of UniProt O00487 (O00487 whole entry): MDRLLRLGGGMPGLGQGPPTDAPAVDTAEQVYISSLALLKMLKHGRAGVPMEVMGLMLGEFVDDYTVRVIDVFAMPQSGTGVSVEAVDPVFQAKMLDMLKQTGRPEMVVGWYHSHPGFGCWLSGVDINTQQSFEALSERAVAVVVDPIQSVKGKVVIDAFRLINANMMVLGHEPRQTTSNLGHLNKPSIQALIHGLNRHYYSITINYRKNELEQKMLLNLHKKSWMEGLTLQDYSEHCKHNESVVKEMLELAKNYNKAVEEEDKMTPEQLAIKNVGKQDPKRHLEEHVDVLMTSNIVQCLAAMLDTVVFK
Summary of the method: as §1

Measured: log2 ratio of Biotin-Ahx-Ub-VS probe labelling

Cl.O=C(CCl)N1CCn2ncc(O)c2C1
inactive: [1] -0.139 | [2] -0.686 | [3] -0.0187 | [4] -0.559 | [5] 0.0938 | [6] 0.44 | [7] -0.81 | [8] -0.577 | [9] -0.396 | [10] -0.395
